Measurements from the supplement of paper PMC6992640.
± gives the standard deviation of the averaged measurements.

Tests used:
Experiment in all cases: cell viability (% of vehicle); higher = less cytotoxic
HCI01 [1] = cells of a triple-negative basal-like breast cancer xenograft; conditions: 1 µM; 72 h
UCD52 [2] = cells of a triple-negative basal-like breast cancer xenograft; conditions: 1 µM; 72 h
WHIM2 [3] = cells of a triple-negative basal-like breast cancer xenograft; conditions: 1 µM; 72 h
WHIM30 [4] = cells of a triple-negative basal-like breast cancer xenograft; conditions: 1 µM; 72 h
HCI01 [5] = conditions: 10 µM; 72 h
HCI03 = cells of an ER-positive luminal breast cancer xenograft; conditions: 10 µM; 72 h
HCI09 = cells of a triple-negative luminal androgen receptor type breast cancer xenograft; conditions: 10 µM; 72 h
HCI11 = cells of an ER-positive luminal breast cancer xenograft; conditions: 10 µM; 72 h
HCI13 = cells of an ER-positive luminal breast cancer xenograft; conditions: 10 µM; 72 h
HCI16 = cells of a triple-negative basal-like breast cancer xenograft; conditions: 10 µM; 72 h
UCD52 [6] = conditions: 10 µM; 72 h
WHIM2 [7] = conditions: 10 µM; 72 h
WHIM30 [8] = conditions: 10 µM; 72 h

| SMILES | cell viability (HCI01 [1]) | cell viability (UCD52 [2]) | cell viability (WHIM2 [3]) | cell viability (WHIM30 [4]) | cell viability (HCI01 [5]) | cell viability (HCI03) | cell viability (HCI09) | cell viability (HCI11) | cell viability (HCI13) | cell viability (HCI16) | cell viability (UCD52 [6]) | cell viability (WHIM2 [7]) | cell viability (WHIM30 [8]) |
| --- | --- | --- | --- | --- | --- | --- | --- | --- | --- | --- | --- | --- | --- |
| Cc1cccc(CN2CCN(C(c3ccccc3)c3ccc(Cl)cc3)CC2)c1.Cl.Cl (configuration not stated) [Meclizine 2HCl] | 136 | 93.4 | 98 | 99.5 | 85.9 ± 7.1 | 57.9 | 74 ± 12 | 67.4 | 52.7 ± 10 | 91.8 | 44 ± 6.2 | 71.6 ± 13 | 45.4 ± 6.8 |
| Nc1ccc2cc3ccc([NH3+])cc3nc2c1.Nc1ccc2cc3ccc([NH3+])cc3nc2c1.O=S(=O)([O-])[O-] [Proflavine Hemisulfate] | 91.4 | 139 | 51.3 | 58.8 | 82.6 ± 55 | 144 | 23.3 ± 3.6 | 41.6 |  | 165 | 54.6 ± 16 | 50.3 ± 13 | 85.2 ± 2.2 |
| CC(C)(C)c1ccc(C(=O)CCCN2CCC(OC(c3ccccc3)c3ccccc3)CC2)cc1 [Ebastine] | 94.4 | 87.5 | 107 | 83.4 | 83.8 ± 57 | 70.2 | 53.2 ± 39 | 81.2 | 31.9 ± 3.6 | 77.5 | 52.1 ± 4.6 | 52.3 ± 7.3 | 78.2 ± 9.7 |
| CCC(=C(c1ccccc1)c1ccc(OCCN(C)C)cc1)c1ccccc1.O=C(O)CC(O)(CC(=O)O)C(=O)O [Tamoxifen Citrate] | 111 | 101 | 86.2 | 99.9 | 74 ± 57 | 78.8 | 28.1 ± 6 | 96.5 | 37.6 ± 3.9 | 59.7 | 34.5 ± 0.98 | 42.4 ± 7.6 | 104 ± 7.1 |
| CC1CC(=O)NN=C1c1ccc(NN=C(C#N)C#N)cc1 (configuration not stated) [Levosimendan] | 89.2 | 95.2 | 114 | 96.7 | 50.6 ± 31 | 183 | 51.9 ± 30 | 139 | 145 ± 28 | 82.2 | 51.1 ± 2.5 | 47.8 ± 9.7 | 86.7 ± 2.7 |
| CC[C@H](C)[C@H]1O[C@]2(CC[C@@H]1C)C[C@@H]1C[C@@H](C/C=C(\C)[C@@H](O[C@H]3C[C@H](OC)[C@@H](O[C@H]4C[C@H](OC)[C@@H](O)[C@H](C)O4)[C@H](C)O3)[C@@H](C)/C=C/C=C3\CO[C@@H]4[C@H](O)C(C)=C[C@@H](C(=O)O1)[C@]34O)O2 [Ivermectin] | 90.6 | 57.6 | 86.6 | 73.3 | 38.3 ± 8 | 81.2 | 20 ± 3.4 | 81 | 37.6 ± 8.1 | 82.9 | 76.3 ± 3 | 40.5 ± 7.1 | 36.2 ± 3 |
| COc1ncc(-c2ccc3nccc(-c4ccnnc4)c3c2)cc1NS(=O)(=O)c1ccc(F)cc1F | 53 | 23.2 | 31.9 | 48 | 64.11 ± 0.34 | 65.6 | 26.64 ± 0.21 | 70.3 |  | 147 | 43.4 ± 1 | 49.7 ± 7.6 | 42.9 ± 2.3 |
| CN1CCN(c2ccc(C(=O)/N=c3\[nH][nH]c4ccc(Cc5cc(F)cc(F)c5)cc34)c(NC3CCOCC3)c2)CC1 [Entrectinib] | 92.3 | 72.6 | 81.7 | 71.9 | 28.2 ± 2.5 | 59.8 | 22.8 ± 0.65 | 48.9 | 41 ± 5.5 | 58.5 | 36.98 ± 0.05 | 42.6 ± 4.1 | 41.8 ± 12 |
| Cc1nc(Nc2ncc(C(=O)Nc3c(C)cccc3Cl)s2)cc(N2CCN(CCO)CC2)n1 | 78.6 | 39.7 | 67.7 | 55.6 | 59.7 ± 21 | 53.7 | 53.2 ± 2.6 | 60.3 | 40.2 ± 3.5 | 40.5 | 39.3 ± 3.5 | 39.3 ± 3.4 | 57.8 ± 1.2 |
| COC(=O)C1=C(C)NC(C)=C(C(=O)OC2CCCN(Cc3ccccc3)C2)C1c1cccc([N+](=O)[O-])c1.Cl (configuration not stated) [Benidipine HCl] | 96.3 | 88.8 | 105 | 93.7 | 82.1 ± 16 | 68.3 | 27.9 ± 14 | 83.2 | 36.2 ± 7.7 | 87.5 | 51.4 ± 7.1 | 31.1 ± 6.1 | 64 ± 4.1 |
| O=C(NN=Cc1ccc([N+](=O)[O-])o1)c1ccc(O)cc1 [Nifuroxazide] | 78.8 | 91.1 | 95.3 | 77.5 | 63.5 ± 47 | 128 | 37 ± 17 | 82 | 62.8 ± 15 | 91.7 | 62.2 ± 28 | 94.9 ± 15 | 79.2 ± 5.8 |
| CC[C@@]1(O)C(=O)OCc2c1cc1n(c2=O)Cc2cc3c(CN(C)C)c(O)ccc3nc2-1 [Topotecan] | 65.9 | 101 | 56.5 | 37.4 | 42.8 ± 6.2 | 128 | 28.1 ± 0.98 | 44.4 | 49.1 ± 5.8 | 73 | 42.4 ± 0.96 | 44.5 ± 3.2 | 83.2 ± 6.8 |
| CO[C@H]1C[C@@H]2CC[C@@H](C)[C@@](O)(O2)C(=O)C(=O)N2CCCC[C@H]2C(=O)O[C@H]([C@H](C)C[C@@H]2CC[C@@H](OC(=O)C(C)(CO)CO)[C@H](OC)C2)CC(=O)[C@H](C)/C=C(\C)[C@@H](O)[C@@H](OC)C(=O)[C@H](C)C[C@H](C)/C=C/C=C/C=C/1C [Temsirolimus] | 76.2 | 55.1 | 80 | 74.2 | 31.8 ± 1.4 | 57.5 | 26.7 ± 8.6 | 54.3 | 24.6 ± 11 | 45.2 | 23.1 ± 2.3 | 42.4 ± 15 | 30.5 ± 1.6 |
